Experimental data reported in PubChem BioAssay AID1159580 (chemical genetic matrix, 2015).
The campaign covered roughly 5,500 compounds. About 2,000 (36%) were called active. Roughly 18% stayed inconclusive and do not appear here. Cut-off read from the data, not from the text of the source: active = normalized growth mostly below about 0.91 (no sharp cut-off); inconclusive = no clear call, values can overlap the other calls; inactive = mostly above about 0.92. Some of the results follow.

Experiment: chemical genetic growth profiling, strain panel (AID 1159580);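 note: tested at 20 µM; growth read once vehicle control cultures reached saturation at 30 °C; 1 = growth at the plate median or of vehicle wells; lower values mean less growth of the strain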
Conditions: growth OD

Measured: normalized growth

COc1cc2c(cc1OC)C1(O)C(=O)c3ccc(O)c(C(=O)O)c3OC1CO2 (stereo not drawn)
inactive: S. cerevisiae deletion strains, locus YKL009W, strain mrt4, hits give low values 1.06 | S. cerevisiae deletion strains, locus YKL068W, hits give low values 0.983 | S. cerevisiae deletion strains, locus YKL085W, strain MDH1 (second series), hits give low values 0.975 | S. cerevisiae deletion strains, locus YKL085W, strain MDH1, hits give low values 0.975 | S. cerevisiae deletion strains, locus YKL160W, strain elf1, hits give low values 0.984 | S. cerevisiae deletion strains, locus YKL190W, strain CNB1, hits give low values 0.991 | S. cerevisiae deletion strains, locus YKR001C, strain vps1, hits give low values 1.01 | S. cerevisiae deletion strains, locus YKR026C, strain gcn3, hits give low values 0.99 | S. cerevisiae deletion strains, locus YKR091W, strain srl3, hits give low values 0.992 | S. cerevisiae deletion strains, locus YLL001W, strain dnm1, hits give low values 1 | S. cerevisiae deletion strains, locus YLL026W, hits give low values 0.993 | S. cerevisiae deletion strains, locus YLL041C, strain sdh2, hits give low values 0.998 | S. cerevisiae deletion strains, locus YLR027C, strain aat2, hits give low values 0.998 | S. cerevisiae deletion strains, locus YLR039C, strain RIC1, hits give low values 1.08 | S. cerevisiae deletion strains, locus YLR058C, strain SHM2, hits give low values 1.01 | S. cerevisiae deletion strains, locus YLR102C, strain apc9, hits give low values 0.975 | S. cerevisiae deletion strains, locus YLR113W, strain HOG1, hits give low values 0.982 | S. cerevisiae deletion strains, locus YLR221C, strain rsa3, hits give low values 1.02 | S. cerevisiae deletion strains, locus YLR258W, strain gsy2, hits give low values 0.99 | S. cerevisiae deletion strains, locus YLR262C, strain YPT6 (second series), hits give low values 1.02 | S. cerevisiae deletion strains, locus YLR262C, strain YPT6, hits give low values 1.08 | S. cerevisiae deletion strains, locus YLR268W, strain sec22, hits give low values 1.02 | S. cerevisiae deletion strains, locus YLR320W, strain mms22, hits give low values 1.01 | S. cerevisiae deletion strains, locus YLR330W, strain CHS5, hits give low values 1 | S. cerevisiae deletion strains, locus YLR342W, strain FKS1, hits give low values 1.02 | S. cerevisiae deletion strains, locus YLR357W, strain rsc2, hits give low values 0.987 | S. cerevisiae deletion strains, locus YLR370C, strain arc18, hits give low values 0.988 | S. cerevisiae deletion strains, locus YLR371W, strain rom2, hits give low values 1 | S. cerevisiae deletion strains, locus YLR384C, strain iki3, hits give low values 0.985 | S. cerevisiae deletion strains, locus YLR418C, strain cdc73, hits give low values 1 | S. cerevisiae deletion strains, locus YML016C, strain PPZ1, hits give low values 1.01 | S. cerevisiae deletion strains, locus YML032C, strain rad52, hits give low values 1.01 | S. cerevisiae deletion strains, locus YML120C, strain ndi1, hits give low values 1 | S. cerevisiae deletion strains, locus YML124C, strain tub3, hits give low values 0.99 | S. cerevisiae deletion strains, locus YMR058W, strain fet3, hits give low values 0.995 | S. cerevisiae deletion strains, locus YMR078C, strain ctf18, hits give low values 0.992 | S. cerevisiae deletion strains, locus YMR125W, strain sto1, hits give low values 0.983 | S. cerevisiae deletion strains, locus YMR129W, hits give low values 0.987 | S. cerevisiae deletion strains, locus YMR205C, strain PFK2, hits give low values 1.02 | S. cerevisiae deletion strains, locus YMR223W, strain ubp8, hits give low values 0.98 | S. cerevisiae deletion strains, locus YMR231W, strain pep5, hits give low values 0.994 | S. cerevisiae deletion strains, locus YMR307W, strain GAS1, hits give low values 1.18 | S. cerevisiae deletion strains, locus YNL067W, strain RPL9B, hits give low values 0.977 | S. cerevisiae deletion strains, locus YNL071W, strain lat1, hits give low values 0.991 | S. cerevisiae deletion strains, locus YNL128W, strain TEP1, hits give low values 1 | S. cerevisiae deletion strains, locus YNL153C, strain GIM3, hits give low values 0.991 | S. cerevisiae deletion strains, locus YNL183C, strain NPR1, hits give low values 0.94 | S. cerevisiae deletion strains, locus YNL209W, strain ssb2, hits give low values 0.989 | S. cerevisiae deletion strains, locus YNL233W, strain BNI4, hits give low values 0.996 | S. cerevisiae deletion strains, locus YNL248C, strain rpa49, hits give low values 0.974 | S. cerevisiae deletion strains, locus YNL250W, strain rad50, hits give low values 0.968 | S. cerevisiae deletion strains, locus YNL271C, strain bni1, hits give low values 0.99 | S. cerevisiae deletion strains, locus YNL298W, strain CLA4, hits give low values 0.985 | S. cerevisiae deletion strains, locus YNL307C, strain MCK1, hits give low values 0.984 | S. cerevisiae deletion strains, locus YNL322C, strain KRE1 (second series), hits give low values 1.01 | S. cerevisiae deletion strains, locus YNL322C, strain KRE1, hits give low values 0.988 | S. cerevisiae deletion strains, locus YNR049C, strain mso1, hits give low values 0.996 | S. cerevisiae deletion strains, locus YNR052C, strain pop2, hits give low values 0.999 | S. cerevisiae deletion strains, locus YOL006C, strain TOP1, hits give low values 1.38 | S. cerevisiae deletion strains, locus YOL012C, strain htz1 0.856 | S. cerevisiae deletion strains, locus YOL147C, strain pex11, hits give low values 0.995 | S. cerevisiae deletion strains, locus YOR001W, strain rrp6, hits give low values 1.02 | S. cerevisiae deletion strains, locus YOR061W, strain CKA2, hits give low values 1.05 | S. cerevisiae deletion strains, locus YOR069W, strain VPS5, hits give low values 0.989 | S. cerevisiae deletion strains, locus YOR070C, strain gyp1, hits give low values 0.984 | S. cerevisiae deletion strains, locus YOR080W, strain dia2, hits give low values 0.998 | S. cerevisiae deletion strains, locus YOR083W, strain WHI5, hits give low values 0.999 | S. cerevisiae deletion strains, locus YOR106W, strain vam3, hits give low values 0.997 | S. cerevisiae deletion strains, locus YOR136W, strain idh2, hits give low values 1 | S. cerevisiae deletion strains, locus YOR144C, strain elg1, hits give low values 0.994 | S. cerevisiae deletion strains, locus YOR184W, strain ser1, hits give low values 1.07 | S. cerevisiae deletion strains, locus YOR231W, strain MKK1, hits give low values 0.989 | S. cerevisiae deletion strains, locus YOR265W, strain rbl2, hits give low values 1.01 | S. cerevisiae deletion strains, locus YOR270C, strain vph1, hits give low values 1.01 | S. cerevisiae deletion strains, locus YOR290C, strain snf2, hits give low values 0.978 | S. cerevisiae deletion strains, locus YOR316C, strain cot1, hits give low values 0.976 | S. cerevisiae deletion strains, locus YPL051W, strain arl3, hits give low values 0.982 | S. cerevisiae deletion strains, locus YPL078C, strain atp4, hits give low values 0.98 | S. cerevisiae deletion strains, locus YPL106C, strain sse1, hits give low values 0.991 | S. cerevisiae deletion strains, locus YPL240C, strain hsp82, hits give low values 0.977 | S. cerevisiae deletion strains, locus YPL241C, strain CIN2, hits give low values 0.983 | S. cerevisiae deletion strains, locus YPL256C, strain CLN2, hits give low values 0.95 | S. cerevisiae deletion strains, locus YPR119W, strain clb2, hits give low values 0.973 | S. cerevisiae deletion strains, locus YPR141C, strain kar3, hits give low values 0.96 | S. cerevisiae deletion strains, locus YPR163C, strain tif3, hits give low values 0.997 | S. cerevisiae deletion strains, locus YPR167C, strain met16, hits give low values 1 | S. cerevisiae deletion strains, strain wtn01, hits give low values 1.03 | S. cerevisiae strains, strain wild type, hits give low values 1.04
